A selection: hits, their analogues and other compounds. The true share with any hit is near 7.6%.
BRCA1 expr up: activators of BRCA1 expression. MCF7-BRCA1-FFLuc reporter, luminescence, 48 h; response scale: scaled: vehicle 0%, 10 µM genistein 100%. Potency, µM (titrated, usually from 46.1 µM), for inactives: at the highest dose activation, most hits filed as activators. hit rate 1.1% among 380,000. AID 624202; note: potency is the fitted concentration of half-maximal effect; nearly all actives have a fitted effect of over 80% in size
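Luminescence from a BRCA1-driven firefly luciferase in MCF7 cells was the read-out, taken 15 min after substrate addition following 48 h compound exposure at 37 °C. Data were normalized to a 10 microM genistein control and DMSO vehicle.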
VP16 counter: Gal4-VP16 reporter inhibition counter-screen. Drosophila S2 Gal4-VP16 UAS-luciferase, luminescence, 20 h. Potency, µM (highest dose often 53.6 µM), for the others: at the highest dose activity, negative = inhibition, usual class: inhibitors. hit rate 3.5% among 310,000;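 note: Gal4-VP16 expression switched on by copper sulfate through the metallothionein promoter; potency is the fitted concentration of half-maximal effect; % is set by controls: 0 for no effect and ±100 for the full control effect; nearly all actives have a fitted effect of over 50% in size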
p53 reactivation: re-activators of mutant p53 | H1299 p53-A138V BP100-luciferase reporter, luminescence, 24 h | Potency, µM (doses to about 92.2 µM), for the others: at the highest dose activity change, positive = activation, most hits filed as activators | hit rate 0.063% among 320,000 | AID 504706; note: potency is the fitted concentration of half-maximal effect; % of control where 0% means no effect; nearly all actives have a fitted effect of over 45% in size
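H1299 (p53-null), stable ts p53-A138V + BP100-Luc; 1000 cells/well, Opti-MEM/10% FBS; cpd 4 pt, 1:5; 24 h, 37 deg C, 5% CO2; detection reagent 10 min RT; luminescence.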
RORg inh: blocks mouse ROR gamma transcriptional activity; Drosophila S2 Gal4-RORgamma UAS-luciferase reporter, 20 h; Potency, µM (top dose mostly 53.6 µM), inactives show at the top dose activity change, negative = inhibition, usual class: inhibitors; AID 2551; hit rate 5.4% among 310,000; P51450; note: potency is the fitted concentration of half-maximal effect; % is set by controls: 0 for no effect and ±100 for the full control effect; nearly all actives have a fitted effect of over 60% in size
Target sequence (P51450 whole entry, looked up, the tested form may be a part): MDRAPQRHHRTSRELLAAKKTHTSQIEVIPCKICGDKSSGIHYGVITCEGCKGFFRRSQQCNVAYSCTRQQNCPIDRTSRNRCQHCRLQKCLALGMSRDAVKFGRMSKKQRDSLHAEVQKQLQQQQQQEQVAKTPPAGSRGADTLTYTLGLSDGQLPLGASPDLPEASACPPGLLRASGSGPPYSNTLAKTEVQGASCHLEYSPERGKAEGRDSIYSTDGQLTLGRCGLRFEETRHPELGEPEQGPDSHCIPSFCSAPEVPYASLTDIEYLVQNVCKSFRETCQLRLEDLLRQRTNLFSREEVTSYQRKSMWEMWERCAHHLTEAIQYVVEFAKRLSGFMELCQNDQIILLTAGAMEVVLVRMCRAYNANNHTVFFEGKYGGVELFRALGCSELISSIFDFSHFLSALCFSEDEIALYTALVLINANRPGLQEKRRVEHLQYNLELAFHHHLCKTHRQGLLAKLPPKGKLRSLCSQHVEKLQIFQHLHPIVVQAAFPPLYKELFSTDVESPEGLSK
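In this cell-based reporter format, copper sulfate (700 uM final) drives Gal4–ROR gamma fusion expression from a metallothionein promoter in Drosophila Schneider cells; compounds preincubated 1 hr, reporter read after 20 hr at ambient temperature.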
Giardia killer: Giardia lamblia killing; Giardia lamblia trophozoite viability; activity change, % at 7.66 µM, hits read low; hit rate 0.15% among 340,000; AID 540267; in the data active = activity change below about -80%; inconclusive = between about -30% and that limit;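 note: parasites exposed to compound for two days anaerobically before the ATP read; % is set by controls: 0 for no effect and ±100 for the full control effect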
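Giardia lamblia trophozoites (100 cells/well) were incubated with compounds for 48 h at 37 deg C under anaerobic conditions. Viability was read as ATP content by one-step luminescence after 15-30 min at room temperature.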
ELG1 DNA repair: inhibitors of ELG1-dependent DNA repair in HEK293T cells | HEK293T ELG1-luciferase reporter, luminescence, 16 h; DNA damage induced by 5-fluorouridine | Potency, µM (series often up to 46.1 µM), without a hit: top-dose activity change, negative = inhibition, most hits filed as inhibitors | AID 504467 | hit rate 2.3% among 330,000; note: potency is the fitted concentration of half-maximal effect; % is set by controls: 0 for no effect and ±100 for the full control effect; nearly all actives have a fitted effect of over 55% in size
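In this reporter screen, reduction of luminescence relative to DMSO vehicle indicated activity. Compounds and 5-fluorouridine were added together to 2,000 cells per well, incubated for 16 hr at 37 °C, then developed with ONE-Glo.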
The depositor's hits bear a star; ? = inconclusive; / = not tested or not shown; ! = repeats disagree; [ ] = dose if it differs, or a comment. Unless noted, calls come from the whole dose curve; as a rule, active = well fitted curve in the direction sought with a large enough effect; inconclusive = small, poorly fitted or top-dose-only effect, or another doubt; inactive = no such curve, though single readings can be large; an effect the other way counts as inactive or inconclusive.

SMILES | BRCA1 expr up | VP16 counter | p53 reactivation | RORg inh | Giardia killer | ELG1 DNA repair
CNc1cc(-n2nc(C)cc2-c2ccccc2)ncn1 | -12% | 1% | -4% | -21% | -10 | 1%
COc1ccc(C(=O)NCCNC(=O)c2ccc(OC)cc2)cc1 | -8% | / | / | / | -21 | /
Nc1ccc(-c2nc3ncccc3o2)c(O)c1 | 5µM* | 2% | 15% | ? | -10 | ?
O=c1c2sccc2nc(SCc2cc(=O)n3cc(Br)ccc3n2)n1Cc1ccccn1 | 6.3µM* | 17% | -1% | -25% | 14 | ?
CC(C)(C)OC(=O)NCCCC[C@H](NC(=O)c1nc[nH]c1C(=O)NCC(=O)OCc1ccccc1)C(=O)OC(C)(C)C | 13% | ? | 0% | 28µM* | 28 | -25%
O=C(Cn1cnc2scc(-c3ccc(F)cc3)c2c1=O)N1CCOCC1 | -24% | 1% | -1% | 29% | -3 | -2%
CCOC(=O)C(CC)/C(C)=N/NC(=O)c1ccc([N+](=O)[O-])cc1 (configuration not stated) | -6% | ? | 2% | 13µM* | -9 | 2%
O=C(Nc1ccc(F)c(Cl)c1)c1cc(C2CCCCN2C(=O)C2CC2)on1 (configuration not stated) | 0% | / | / | / | / | /
Cc1cc(C(=O)CCl)c(C)n1-c1cccc(S(=O)(=O)N2CCOCC2)c1 | -14% | -12%[10 µM] | -7% | 10µM* | 2 | 7%
CC(=O)c1cccc(Nc2ccc(-c3ccccc3F)nn2)c1 | 11µM* | -15% | 10% | ? | -8 | ?
CC(C)(C)OC(=O)NCCCC[C@H](NC(=O)c1nc[nH]c1C(=O)NCc1ccc(CNC(=O)OC(C)(C)C)cc1)C(=O)OC(C)(C)C | -19% | 2% | 12% | ? | -16 | ?
COc1ccc(SCCN2CCN(CCc3ccccc3)CCC2=O)cc1 | / | ? | / | 10µM* | ? | /
Cc1ccc(-c2nnc(NC(=O)CCS(=O)(=O)c3ccccc3)o2)c(C)c1 | 5% | / | -1% | / | -6 | ?
O=C(Nc1ccc(Cl)cc1)Nc1cc([N+](=O)[O-])ccc1F | -3% | ? | 22% | ? | 18 | 13µM*
COCC(=O)Nc1ccccc1C(=O)Nc1ccc(OC)cc1 | 89% | 6% | ? | -18% | 4 | ?
Cc1cc(C(=O)CN2C(=O)NC3(CCC(C)CC3)C2=O)c(C)n1C (configuration not stated) | -10% | -8% | -1% | 9% | -1 | 8%
O=[N+]([O-])c1c(NCCCO)cc(N2CCCCCC2)c2nonc12 | -26% | ? | -4% | 42% | 10 | 0%
Cc1ccccc1NC(=S)N=Nc1c(O)n(C)c2ccc(S(=O)(=O)N3CCOCC3)cc12 | -35% | 0.79µM* | 0% | 0.32µM* | -5 | 29%
CCn1c(CCCNC(=O)c2ccco2)nc2ccccc21 | 1% | -10% | -1% | 14% | 4 | 10%
C=CCN(C(=O)CSC1=NC(=O)CN1C(C)=O)c1nc(C)c(-c2ccccc2)s1 | -37% | ? | 24% | 13µM* | -4 | ?
CC(C)c1ccc2[nH]c3c(c2c1)CCC/C3=N\NC(=O)c1ccncc1 | -88% | 5µM* | -6% | 0.89µM* | -3 | 18µM*
CCOc1ccc(NC(=O)c2sc3nc4n(c(=O)c3c2C)CCC4)cc1 | 0% | -11% | 19% | 8% | 12 | -1%
CCN(CC)S(=O)(=O)c1ccc2c(c1)nc(SCC(=O)N1CCCCCC1)n2-c1ccc(OC)cc1 | -48% | 12% | -6% | 1% | -7 | 5.2µM*
O=C(O)CCC(=O)Nc1nc2nc(-c3ccccc3)cc(-c3ccccc3)n2n1 | 3% | 0% | -1% | 0% | -3 | -8%
S=C(NCCc1ccccc1)Nc1ccc(Br)cn1 | 16% | 5µM* | 1% | 0.28µM* | -21 | -4%
SMILES | BRCA1 expr up | VP16 counter | p53 reactivation | RORg inh | Giardia killer | ELG1 DNA repair
O=S(=O)(NC1CCc2ccccc21)c1ccc(S(=O)(=O)N2CCCC2)cc1 (configuration not stated) | -10% | -1% | -2% | 0% | -5 | 26µM*
CCOc1cnc(-c2ccc(OC)cc2)o1 | 7.9µM* | -4% | ? | -16% | -16 | ?
CCOC(=O)C1CCN(C(=O)CCc2nc3ccccc3[nH]2)CC1 | -5% | / | 0% | -27%[0.365 µM] | 3 | 1%
COc1ccc(CNC(=O)C[C@H]2C[C@H](C(=O)N3CCCCC3)[C@@]3(C)c4[nH]c5cc(-c6ccco6)ccc5c4CCN3C2=O)cc1OC | -56% | / | -7% | / | 3 | 21µM*
CC1(C)CCC2=C(O1)c1ccccc1C(=O)C2=O | -69% | 5.6µM* | / | 2.5µM* | / | /
CCOC(=O)c1sc2nc(-c3ccccc3)ccc2c1N | ? | ? | / | 2.5µM* | -17 | ?
c1ccc(CNc2ncnc3ccccc23)cc1 | -42% | 11µM* | -4% | -45% | ? | ?
COc1ccc(NS(=O)(=O)c2ccc(NC(=O)C3CCCO3)cc2)cc1 (configuration not stated) | -22% | -8% | 1% | 37% | -14 | -12%
Fc1ccc(CCNc2ncnc3[nH]ncc23)cc1 | 53% | / | / | / | -11 | /
CC(C)Cc1nn2c(=O)cc(COC(=O)CNC(=O)c3ccc(C(C)(C)C)cc3)nc2s1 | -2% | / | / | / | / | /
O=C(CSc1nc2ccccc2s1)N1CCCCC1 | ? | -9% | ? | 37% | 0 | ?
N=C1S/C(=C\c2ccc(O)cc2)C(=O)N1c1ccc(F)cc1 | -1% | 2.8µM* | 1% | 2.5µM* | -17 | 14%
O=C(NCC(F)(F)F)c1ccc2sc([C@@H]3O[C@H](CO)[C@H](O)[C@H](O)[C@H]3O)nc2c1 | 8% | / | / | / | / | /
O=C(COc1ccccc1)Nc1nc(-c2ccc(S(=O)(=O)N3CCOCC3)cc2)cs1 | -23% | -12% | -15% | 17% | 4 | ?
O=C(NC1CCN(C(=O)NCc2ccccc2)CC1)c1cccc(F)c1 | -15% | 5% | 1% | -36% | -20 | 0%
CCN(CC)c1ccc(C(=O)NC(=S)N2CCN(Cc3ccc4c(c3)OCO4)CC2)cc1 | 0% | 7.1µM* | 6% | 6.3µM* | -4 | 3%

Screening results: PubChem BioAssay, National Center for Advancing Translational Sciences (NCATS)
